About 13,000 (27%) of roughly 48,000 compounds showed an effect of 50% or more. This is one part of the list.
Tested on: Wolbachia pipientis
Assay: Anti-Wolbachia Cell-Based Screen
Format: functional
Design: scale not given: in the data most compounds retested in dose-response had high values
Conditions: 5 µM

| Compound | Percent Effect |
| --- | --- |
| CC(C)c1ncc(CN2C[C@@H](CN3CCCC3)[C@@H](CO)C2)cn1 | -18.71% |
| Cc1cnn(CC2CN(Cc3cccc(OC(C)C)c3)CCO2)c1 (stereo unspecified) | 92.31% |
| COCC1CN(S(=O)(=O)N(C)C)Cc2ncn(CC3CC3)c21.O=C(O)C(F)(F)F (stereo unspecified) | 108.7% |
| CC(C)c1nc(C(=O)N2C[C@H](C(C)C)[C@@H](N)C2)cs1 | -1.889% |
| Cn1ccc2c(-c3ccc(NCCO)nn3)ccnc21 | 2.598% |
| COc1cccc2cc(CNC(=O)N3CCCC(O)C3)oc12 (stereo unspecified) | -11.96% |
| CN(Cc1ccc(Cl)cc1)C(=O)Nc1cnn(CC(N)=O)c1 | 3.306% |
| CN(CC1CCCN(S(C)(=O)=O)C1)c1cnn(C)c1 (stereo unspecified) | 7.496% |
| COCCn1ccnc1CN(Cc1ccccn1)CC(C)C | -12.4% |
| O=C(CSC1=NS(=O)(=O)c2cc(F)ccc2N1)Nc1ccc(Cl)cc1 | 115.7% |
| Cc1ncsc1CCN1CCN(C(=O)c2ccc(=O)[nH]c2)CC1 | 12.93% |
| CN(C)CCn1nc(C2CCN(S(=O)(=O)N(C)C)C2)c2cccnc21 (stereo unspecified) | 111.8% |
| O=C(c1cccc(F)c1)N1CCCN(Cc2cscn2)CC1 | 112.5% |
| CC(C)[C@@H]1CN(C(=O)c2ccc3c(c2)CCCO3)C[C@H]1NS(C)(=O)=O | 0.04909% |
| COc1ccc(C(=O)N2CCC(Oc3cccc(C)c3)(C(=O)O)CC2)o1 | -1.031% |
| Cn1nc(Cn2ccnc2)c2c1CN(Cc1ccoc1)C2.O=C(O)C(F)(F)F.O=C(O)C(F)(F)F | -6.284% |

| Compound | Percent Effect |
| --- | --- |
| CC1CN(Cc2ccccc2)CCCN1CCNS(C)(=O)=O (stereo unspecified) | 2.156% |
| Cc1noc(C)c1CS(=O)(=O)CC(=O)N(C)Cc1cccc(F)c1 | -54.06% |
| CN(CCO)c1nc(-c2ccccn2)nc2c1CCNC2 | -7.259% |
| CCc1nc(CC)n(CC(=O)NCc2ccccc2C)n1 | 109.4% |
| CNC(=O)c1ccc(C2CN(C(=O)c3coc(C)n3)CCO2)nc1 (stereo unspecified) | 128.9% |
| Cc1cc(CN2CCc3nn(C)c(=O)cc3C2)on1 | 13.66% |
| Cc1cccc(=O)n1CCCNc1ncnc2c1CCNCC2 | -13.78% |
| CCc1csc(C2CCCN(C(=O)c3ccc(=O)n(C)n3)C2)n1 (stereo unspecified) | -0.1419% |
| COCC1CN(C(=O)Nc2cc(Cl)cc(Cl)c2)CCO1 (stereo unspecified) | -11.38% |
| COCc1ccccc1C(=O)N1CCC(CNC(=O)OC(C)(C)C)C1 (stereo unspecified) | -8.221% |
| O=C(O)C(F)(F)F.O=C([C@H]1CCS(=O)(=O)[C@@H]2CN(CCc3ccccc3)C[C@H]12)N1CCCC1 | -9.586% |
| CCCN1CCC(c2nc3ccc(-c4ccccc4)cn3n2)CC1.O=C(O)C(F)(F)F | 132.6% |
| CC1CCN(CC2CCN(C(=O)c3c[nH]c4ncccc34)CC2)CC1 | -10.12% |
| CCCOc1ccc(OCCN2CCOCS2(=O)=O)cc1 | -1.298% |
| CCc1nccn1-c1cccc(C2CCCN(C3CCCCC3)C2)n1 (stereo unspecified) | 96.78% |
